Screening results from PubChem.
ERK EGF block: qHTS Assay for Inhibitors of the ERK Signaling Pathway using a Homogeneous Screening Assay; Stimulation with EGF; Potency, µM (highest dose often 11.5 µM), for inactives: at the top dose activity change, negative = inhibition, actives largely listed as inhibitors; HEK293-V1b, EGF-stimulated phospho-ERK AlphaScreen; hit rate 0.41% among 130,000; active means well fitted inhibition curve with a large enough effect;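 further: plate controls were stimulated vehicle wells for no effect and unstimulated vehicle basal for full effect; nearly all actives have a fitted effect of over 55% in size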
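In this qHTS, HEK293 cells with stable type-1 vasopressin (V1b) receptor were exposed to compound at 37C for 30 min, stimulated 5 min with EGF at 25 nM, lysed, and probed for phospho-ERK by AlphaScreen.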
Numbers without * were called inactive; [ ] = another dose, or the depositor's remark. This excerpt belongs to a sample that is enriched for hits. Potency means the concentration at half of the fitted maximal effect.

Screening Cn1c(=O)cc2c3c(c(N4CCCCC4)ccc31)C(=O)c1ccccc1-2 returned ERK EGF block 22.4µM*.
COc1ccc(CNc2ncnc3cc(Cl)ccc23)cc1OC was read as ERK EGF block -4.0%[57.5 µM].
`CC[C@H]1NC(=O)c2cc(S(N)(=O)=O)c(Cl)cc2N1` gave ERK EGF block 6.0%[25.7 µM].
COc1cccc(N2CCN(c3ncnc4c3[nH]c3ccccc34)CC2C)c1 (configuration not stated) was read as ERK EGF block 14.1µM*.
For C=C1c2c(Cl)ccc(O)c2C(O)=C2C(=O)[C@@]3(O)C(O)=C(C(N)=O)C(=O)[C@@H](N(C)C)[C@@H]3[C@@H](O)[C@H]12 the results were ERK EGF block 0.9%[25.7 µM].
CCc1c(C)sc(NC(=S)Nc2cccnc2)c1C(=O)OC was read as ERK EGF block 34.3%.
`COc1ccc(N2CCN(C(=S)NCc3ccc(C)cc3)CC2)cc1` gave ERK EGF block 0.1%.
`CN(C(=O)COc1ccccc1C(=O)NCCOc1ccccc1)c1ccccc1` gave ERK EGF block 31.6µM*.
Screening O=C(N/N=C1\CC2CC=CC12)c1ccccc1Cl (configuration not stated) returned ERK EGF block -4.0%.
Screening CC(=O)NC(=S)Nc1ccccc1N1CCN(C(=O)c2ccccc2)CC1 returned ERK EGF block 31.6µM*.
Screening CCOC(=O)C1=C(O)C(=O)N(c2ccccc2)C1c1cccc([N+](=O)[O-])c1 (configuration not stated) returned ERK EGF block 10.5%[57.5 µM].
For Cn1cc(/C=C2\SC(=O)N(c3ccc(O)cc3)C2=O)c2ccccc21 the results were ERK EGF block 35.5µM*.
Screening CCc1cc(C(C)=O)c(O)cc1OCCCCCC(C)(C)c1nn[nH]n1 returned ERK EGF block -6.0%.
CC1(C)OC(=O)C(=NNc2ccccc2[N+](=O)[O-])C(=O)O1 was read as ERK EGF block 6.3%[57.5 µM].
`CCOC(=O)CNC(=O)O[C@H]1C(=O)c2cc(OC)ccc2O[C@@H]1c1ccc(OC)c(Br)c1` gave ERK EGF block -5.3%.
`COc1cccc2[nH]c3c(=O)n(CCCN4CCOCC4)cnc3c12` gave ERK EGF block -1.4%[57.5 µM].
`C[C@@H]1CC[C@H]2[C@H](C)[C@H]3CC[C@H]4C5[C@@H](O)CC6=CC(=O)CC[C@]6(C)[C@H]5C[C@H]4C3C(=O)N2C1` (some centres not stated) gave ERK EGF block -6.7%.
COc1ccc(CCNc2c3ccccc3nc3ccccc23)cc1OC was read as ERK EGF block -6.6%[57.5 µM].
`COC1=C(C(=O)c2ccccc2)C(=O)C2(CC=C(C)C)C[C@H](C(=O)OCC(F)(F)F)C(C)(C)[C@@]1(CC=C(C)C)C2=O` (tested in a mixture with another compound) gave ERK EGF block -1.2%.
For C=C1C[C@@]23C[C@@]1(O)CC[C@@H]2[C@]12C=C[C@@H](O)[C@](C)(C(=O)O1)[C@@H]2[C@@H]3C(=O)O the results were ERK EGF block -5.6%.
`Cc1ccc(NC(=S)NC2CCN(Cc3ccccc3)CC2)c(C)c1` gave ERK EGF block 2.7%.
For CCOC(=O)C1=C(C)NC(C)=C(C(=O)OC)[C@@H]1c1cccc(Cl)c1Cl the results were ERK EGF block 10.5%[25.7 µM].
For C=C(C(C)=O)C(O)c1ccc2ccccc2c1 (configuration not stated) the results were ERK EGF block 1.2%.
For COc1cccc(-c2cc(NCc3cccs3)ncn2)c1 the results were ERK EGF block 17.6%.
Screening COc1cc(C/C=C\c2ccccc2)c(OC)cc1O returned ERK EGF block -6.6%.
`CCOc1ccc(Nc2c3ccccc3nc3ccccc23)cc1` gave ERK EGF block 10.7%[57.5 µM].
COc1ccccc1CNc1ncnc2cc(Cl)ccc12 was read as ERK EGF block -20.1%.
`O=C(O)CC/C=C\CC[C@H]1[C@@H](N2CCCCC2)[C@@H](O)C[C@@H]1OCc1ccc(-c2ccccc2)cc1` gave ERK EGF block -3.3%.
Screening CC(=O)N1CCC2(CCCN(C(c3ccccc3)c3ccccc3)C2)CC1 returned ERK EGF block 5.7%.
For COc1cccc(/C=N/Nc2cc(Cl)nc(C)n2)c1O the results were ERK EGF block -5.6%.
Screening O=C(COc1ccc(Cl)cc1Cl)N1CCN(c2ccccn2)CC1 returned ERK EGF block -8.3%.
Screening COC(=O)[C@H](Cc1ccccc1)NC(=O)O[C@@H]1C(=O)c2ccc(OC)cc2O[C@H]1c1cccc(C(F)(F)F)c1 returned ERK EGF block 1.7%.
CCc1ccc(NC(=O)NCC2CCN(c3ccc(OC)cc3)C2)cc1 (configuration not stated) was read as ERK EGF block -17.4%[57.5 µM].
COc1cccc(-c2nccc(-n3ccnc3)n2)c1 was read as ERK EGF block 23.8%.
`CN(C)c1ccc(/C=C/C#N)cc1` gave ERK EGF block 8.9%[57.5 µM].
`COC(=O)C1(C(=O)OC)C[C@H]2CON=C2[C@H]1c1ccccc1` gave ERK EGF block 2.2%.
For C#C[C@]1(O)CC[C@H]2C3CCC4=Cc5oncc5CC4(C)C3CCC21C (some centres not stated) the results were ERK EGF block 19.0%.
C1=C(CCNc2ncnc3nc[nH]c23)CCCC1 was read as ERK EGF block 4.9%.
Screening CCNc1ncc2ncc(=O)n(C)c2n1 returned ERK EGF block -0.3%.
`N[C@@H](Cn1cc(F)c(=O)[nH]c1=O)C(=O)O` gave ERK EGF block -1.0%.
For C=CC1=C(C(=O)O)N2C(=O)C(NC(=O)/C(=N\O)c3csc(N)n3)C2SC1 (configuration not stated) the results were ERK EGF block 7.4%.
For O=C(Oc1cccc(Nc2ncnc3ccccc23)c1)c1cccnc1 the results were ERK EGF block 14.1µM*.
COc1cccc([C@@H]2Oc3ccc(OC)cc3C[C@H]2OC(=O)NS(=O)(=O)c2ccc(F)cc2)c1 was read as ERK EGF block 10.3%.
O=[N+]([O-])c1ccccc1/C=N\N1CCN(c2ccccc2)CC1 was read as ERK EGF block 22.4µM*.
`O=C(NCCO)c1cccc2c1-c1ccccc1C2=O` gave ERK EGF block -3.2%.
For Cn1cccc1C(=O)N1CCC[C@@]2(CCN(C(c3ccccc3)c3ccccc3)C2)C1 the results were ERK EGF block 1.2%.
`COc1cc2cc3c4c(cc(OC)c(OC)c4c2cc1OC)CCN3C` gave ERK EGF block -16.5%.
`COc1ccc(N2CCC(CNC(=S)Nc3cc(C)ccc3C)C2)cc1` (configuration not stated) gave ERK EGF block 14.1µM*.
For COC(=O)[C@@]1(Cc2ccccc2)[C@H]2c3cc(C(=O)N4CCCC4)n(CC4CC4)c3C[C@H]2CN1C(=O)c1ccccc1 the results were ERK EGF block -0.1%.
For COc1ccc([N+](=O)[O-])cc1Nc1ncnc2ccccc12 the results were ERK EGF block -3.1%.
Screening Cc1noc(C)c1C(=O)N1CCC2(CCN(Cc3ccccc3)CC2)CC1 returned ERK EGF block 1.5%.
Screening Cc1ccc(C(=O)Cn2c3c(sc2=N)CCCC3)cc1 returned ERK EGF block 5.3%.
For C=C1CCC[C@]2(C)C[C@H]3OC(=O)[C@H](CNCCc4ccccc4OC)C3CC12 (some centres not stated) the results were ERK EGF block 3.1%.
For COc1ncc2nc(CCc3ccccc3)c(=O)n(CCC#N)c2n1 the results were ERK EGF block 3.9%.
COc1ccc2c(c1)[nH]c1c(N3CCSCC3)ncnc12 was read as ERK EGF block 28.2µM*.
Screening Cc1cc(Cl)ccc1OCC(=O)N1CCCN(C(=O)COc2ccc(Cl)cc2C)CC1 returned ERK EGF block 31.6µM*.
Screening Cc1ccccc1NC(=S)NCC1CCN(C(C)c2ccccc2)C1 (configuration not stated) returned ERK EGF block 7.6%[57.5 µM].
`COC(=O)N1c2ccccc2C23[C@@H]4CN5CCC[C@]6(CCC12C(O)(C6)C4=O)[C@H]53` gave ERK EGF block -6.9%.
